For three compounds, Potency results are on record in PubChem BioAssay (NCATS).

Records with an inconclusive call do not appear. Activity calls are given as the source filed them. The call rests on the fitted dose curve; in most records, active means well fitted inhibition curve with a large enough effect; inconclusive means small, poorly fitted or top-dose-only effect; inactive means flat fitted curve, though single readings scatter.

Common to all, as to experiment: qHTS profiling for inhibitors of Plasmodium falciparum proliferation (AID 504749); further: nearly all actives have a fitted effect of over 60% in size
Common to all, as to details: P. falciparum in erythrocytes, SYBR Green DNA, 72 h; series mostly up to 28.7 µM
(In general: Quantitative high-throughput screening tests each substance at several concentrations.)

One test deals with CP192. In a few lines:
(§1)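 P. falciparum-infected erythrocytes (0.3% parasitemia, 2.5% hematocrit final) were exposed to compounds for 72 h at 37 C in 5% CO2, then lysed with SYBR Green buffer overnight at room temperature; parasite DNA fluorescence was normalized to artemisinin and DMSO controls.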

A further test deals with CP194. In a few lines: as §1
For another test, the system named is CP201. The essentials:
as §1

The next test deals with CP211. In a few lines:
as §1

A further test has as its system CP215. In a few lines: as §1
Another test relates to CP217. In a few lines: as §1
For another test, the system named is CP237. The essentials: as §1
In another test the test system is CP238. The essentials:
as §1

Another test deals with CP247. In a few lines:
as §1

The next test deals with CP250. In a few lines: as §1
The subject of a further test is CP252. In a few lines: as §1
The next test concerns CP256. In a few lines: as §1
A further test relates to CP260. In a few lines:
as §1

Another test deals with CP262. In a few lines: as §1
The subject of a further test is CP265. In a few lines:
as §1

The subject of another test is CP268. In a few lines: as §1
Another test deals with CP269. In a few lines:
as §1

A further test deals with CP286. The essentials:
as §1
Potency means the concentration at half of the fitted maximal effect.

Take `C[N+](C)(C)CCOC(=O)C(O)(c1ccccc1)c1ccccc1`: the Potency result with CP192, in the test with CP194, in the test with CP201, in the test with CP211, with CP215 and in the test with CP217 was “inactive” in each case. Also, the Potency result in the test on CP237, in the test on CP238, in the test on CP247, in the test with CP250, with CP252 and in the test with CP256 was “inactive” throughout. Further, the Potency result in the test on CP260, in the test on CP262, in the test on CP265, with CP268, with CP269 and with CP286 was “inactive” in each case.

For `Oc1ccc2[nH]cc(CCCCN3CC=C(c4ccccc4)CC3)c2c1`, the Potency in the test with CP237 was 5.62 µM (active); in the test on CP247 it was 7.08 µM (active).

As to `O=C(CCCN1CCC(n2c(=O)[nH]c3ccccc32)CC1)c1ccc(F)cc1`, the Potency in the test with CP215 was 4.55 µM (active); with CP217 it was 3.98 µM (active); in the test on CP237, 1.41 µM (active); with CP238, 3.55 µM (active); in the test on CP247 it was 3.55 µM (active); in the test on CP250, 2.82 µM (active). Also, the Potency in the test with CP256 is 3.55 µM (active); with CP260, 1.58 µM (active); with CP265, 1.12 µM (active); in the test with CP268, 3.61 µM (active); in the test with CP269, 1.81 µM (active); with CP286, 2 µM (active). Further, the Potency entry with CP262 is “inactive”.
